This passage reports Potency and outcome results from PubChem BioAssay (Tox21).

Several values for one entry are separate records, joined by “and”; a condition that tells them apart may be missing. Equal entries are not always repeated. Inconclusive results are not listed. A call without a number means that no potency is given here. More than one record can exist for a structure, and the calls need not agree. Activity calls are given as the source filed them. Calls come from the whole dose curve; as a rule, active = well fitted activation curve with a large enough effect in the repeat runs; inconclusive = weak or mixed curves; inactive = flat fitted curve, though single readings scatter.

The first experiment in a line: A CellTox Green Cytotoxicity Assay to monitor cytotoxicity in HEK293 cells - 32 hour (AID 1224881). Note: nearly all actives have a fitted effect of over 40% in size. Note: potency is the fitted concentration of half-maximal effect. The settings on record: CellTox Green fluorescence; series mostly up to 76.8 µM. The method, boiled down: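 Fluorescence from a DNA-binding dye excluded by viable cells was measured repeatedly in the same HEK293 wells (600 cells/well) during continuous compound exposure at 37 C. Each assay gives one read point: 0, 8, 16, 24, 32 or 40 h.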
On to `CCCCN(CCCC)CCCC`, for which the Potency result is “inactive”.

Consider `CCOC(=O)NNc1nncc2ccccc12`, for which the Potency entry is “inactive”.

`C[Si](O[Si](C)(C)C)O[Si](C)(C)C`: the Potency entry is “inactive”.

In the case of `N[C@@H](Cc1cc(I)c(Oc2cc(I)c(O)c(I)c2)c(I)c1)C(=O)O`, the Potency result is “inactive”.

Consider `O=C(O)c1ccccc1C(c1ccc(O)cc1)c1ccc(O)cc1`, for which the Potency result was “inactive”.

Consider `CCCCCCCCC/C=C/CC1CC(=O)OC1=O` (centres undefined), for which the Potency result was “inactive”.

Regarding `C#C[C@]1(O)CC[C@H]2[C@@H]3CCC4=CC(=O)CC[C@@H]4[C@H]3CC[C@@]21C`, the Potency result is “inactive”.

With `CCCCCC(N)=O`, the Potency entry was “inactive”.

Consider `O=C(O)c1ccc(C(=O)O)cc1`, for which the Potency result was “inactive”.

In the case of `CC1CCC(C(C)C)C(O)C1` (centres undefined), the Potency entry was “inactive”.

`CC1CCC2CC1C2(C)C` (centres undefined): the Potency entry is “inactive”.

Regarding `CSCCC=O`, the Potency entry was “inactive”.

Regarding `OCCOCCOCCO`, the Potency result is “inactive”.

With `O=c1[nH]nnc2ccccc12`, the Potency entry is “inactive”.

Take `CC(=O)CC(=O)Nc1ccccc1C`: the Potency result is “inactive”.

In the case of `CN(C)CCC(c1ccccc1)c1ccccn1` (centres undefined), the Potency entry is “inactive”.

On to `CCCCCC/C(C=O)=C\c1ccccc1`, for which the Potency entry was “inactive”.

As for `Nc1ccccc1[N+](=O)[O-]`, the Potency entry was “inactive”.

Consider `C=C(C)C(=O)O[C@H]1C[C@@H]2CC[C@@]1(C)C2(C)C`, for which the Potency is 10.9 µM (active) and inactive.

As to `OCC(CO)(CBr)CBr`, the Potency result was “inactive”.

In the case of `CC(=O)Nc1ccccc1`, the Potency result is “inactive”.

With `CCCCOC(=O)COc1ccc(Cl)cc1Cl`, the Potency result was “inactive”.

`CCCCC(CC)COC(=O)CCCCC(=O)OCC(CC)CCCC` (centres undefined): the Potency result was “inactive”.

Consider `C[C@H]1C[C@H]2[C@@H]3CCC4=CC(=O)C=C[C@]4(C)[C@@]3(F)[C@@H](O)C[C@]2(C)[C@@]1(O)C(=O)CO`, for which the Potency result was “inactive”.

For the compound `O=P(OC(CCl)CCl)(OC(CCl)CCl)OC(CCl)CCl`, the Potency result was “inactive”.

`Cc1ccc(N(C)C)cc1`: the Potency entry was “inactive”.

With `COc1ccc(NC(C)=O)cc1N`, the Potency result is “inactive”.

On to `C/C=C1/CC2C=CC1C2` (centres undefined), for which the Potency entry was “inactive”.

For the compound `C#CCN(C)Cc1ccccc1`, the Potency result was “inactive”.

As to `C=C(C)C(=O)OCCOCCOCCOC(=O)C(=C)C`, the Potency result is “inactive”.

As to `CC(C)CC(=O)CC(C)C`, the Potency result was “inactive”.

On to `CCC(O)OCCCOC` (centres undefined), for which the Potency entry was “inactive”.

Consider `OCc1cccnc1`, for which the Potency entry is “inactive”.

Regarding `CC1=CCC2CC1C2(C)C` (centres undefined), the Potency result is “inactive”.

Regarding `O=C(O)c1ccc2c(c1)C(=O)OC2=O`, the Potency result was “inactive”.

With `CCCCCOC(C)=O`, the Potency result was “inactive”.

In the case of `O=C=NCCCCCCN=C=O`, the Potency result is “inactive”.

In the case of `CCc1ccc(CCOc2ccc(CC3SC(=O)NC3=O)cc2)nc1` (centres undefined), the Potency entry was “inactive”.

Another experiment in a line: A CellTox Green Cytotoxicity Assay to monitor cytotoxicity in HepG2 cells - 0 hour (AID 1224882). Note: nearly all actives have a fitted effect of over 35% in size. The conditions noted are these: CellTox Green fluorescence; series mostly up to 76.8 µM. The method, boiled down: (§1)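 Real-time cytotoxicity: fluorescence of a cell-impermeant cyanine dye binding DNA of dead HepG2 cells, measured repeatedly (0–40 h) during compound exposure at 37 C. Cells seeded 600/well with reagent, dosed after 5 h.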
On to `CCCCN(CCCC)CCCC`, for which the compound was called inactive.

`CCOC(=O)NNc1nncc2ccccc12`: the outcome was inactive.

As to `C[Si](O[Si](C)(C)C)O[Si](C)(C)C`, the compound was classed as inactive.

Regarding `O=C(O)c1ccccc1C(c1ccc(O)cc1)c1ccc(O)cc1`, the compound was called inactive.

As to `CCCCCCCCC/C=C/CC1CC(=O)OC1=O` (centres undefined), the compound was classed as inactive.

With `O=C(O)c1ccc(C(=O)O)cc1`, the result was inactive.

Take `CC1CCC(C(C)C)C(O)C1` (centres undefined): the result was inactive.

Consider `CSCCC=O`, for which the outcome was inactive.

Take `OCCOCCOCCO`: the outcome was inactive.

On to `O=c1[nH]nnc2ccccc12`, for which the outcome was inactive.

For `CC(=O)CC(=O)Nc1ccccc1C`, the result was inactive.

`CCCCCC/C(C=O)=C\c1ccccc1`: the call was inactive.

For the compound `OCC(CO)(CBr)CBr`, the compound was called inactive.

As for `CC(=O)Nc1ccccc1`, the result was inactive.

For `CCCCOC(=O)COc1ccc(Cl)cc1Cl`, the call was inactive.

As for `CCCCC(CC)COC(=O)CCCCC(=O)OCC(CC)CCCC` (centres undefined), the compound was classed as inactive.

For the compound `C[C@H]1C[C@H]2[C@@H]3CCC4=CC(=O)C=C[C@]4(C)[C@@]3(F)[C@@H](O)C[C@]2(C)[C@@]1(O)C(=O)CO`, the call was inactive.

Regarding `O=P(OC(CCl)CCl)(OC(CCl)CCl)OC(CCl)CCl`, the compound was called inactive.

In the case of `Cc1ccc(N(C)C)cc1`, the compound was called inactive.

For `COc1ccc(NC(C)=O)cc1N`, the call was inactive.

As for `C/C=C1/CC2C=CC1C2` (centres undefined), the outcome was inactive.

Regarding `C=C(C)C(=O)OCCOCCOCCOC(=O)C(=C)C`, the call was inactive.

As for `CC(C)CC(=O)CC(C)C`, the outcome was inactive.

As for `CCC(O)OCCCOC` (centres undefined), the outcome was inactive.

Turning to `OCc1cccnc1`, the call was inactive.

With `CC1=CCC2CC1C2(C)C` (centres undefined), the compound was classed as inactive.

As for `O=C=NCCCCCCN=C=O`, the outcome was inactive.

With `CCc1ccc(CCOc2ccc(CC3SC(=O)NC3=O)cc2)nc1` (centres undefined), the compound was classed as inactive.

Another experiment in a line: A CellTox Green Cytotoxicity Assay to monitor cytotoxicity in HepG2 cells - 32 hour (AID 1224883). Note: nearly all actives have a fitted effect of over 50% in size. Note: potency is the fitted concentration of half-maximal effect. The conditions noted are these: CellTox Green fluorescence; series mostly up to 76.8 µM. The method, boiled down:
as §1
For `CCCCN(CCCC)CCCC`, the Potency entry is “inactive”.

For `CCOC(=O)NNc1nncc2ccccc12`, the Potency result is “inactive”.

Consider `C[Si](O[Si](C)(C)C)O[Si](C)(C)C`, for which the Potency result was “inactive”.

As to `N[C@@H](Cc1cc(I)c(Oc2cc(I)c(O)c(I)c2)c(I)c1)C(=O)O`, the Potency entry was “inactive”.

Consider `O=C(O)c1ccccc1C(c1ccc(O)cc1)c1ccc(O)cc1`, for which the Potency entry was “inactive”.

For the compound `CCCCCCCCC/C=C/CC1CC(=O)OC1=O` (centres undefined), the Potency result is “inactive”.

`C#C[C@]1(O)CC[C@H]2[C@@H]3CCC4=CC(=O)CC[C@@H]4[C@H]3CC[C@@]21C`: the Potency entry was “inactive”.

`CCCCCC(N)=O`: the Potency entry is “inactive”.

Regarding `O=C(O)c1ccc(C(=O)O)cc1`, the Potency result was “inactive”.

In the case of `CC1CCC(C(C)C)C(O)C1` (centres undefined), the Potency result is “inactive”.

In the case of `CC1CCC2CC1C2(C)C` (centres undefined), the Potency result was “inactive”.

On to `CSCCC=O`, for which the Potency entry was “inactive”.

Turning to `OCCOCCOCCO`, the Potency entry was “inactive”.

As to `O=c1[nH]nnc2ccccc12`, the Potency entry was “inactive”.

Consider `CC(=O)CC(=O)Nc1ccccc1C`, for which the Potency result is “inactive”.

Regarding `CN(C)CCC(c1ccccc1)c1ccccn1` (centres undefined), the Potency result was “inactive”.

Consider `CCCCCC/C(C=O)=C\c1ccccc1`, for which the Potency entry is “inactive”.

On to `Nc1ccccc1[N+](=O)[O-]`, for which the Potency result is “inactive”.

`C=C(C)C(=O)O[C@H]1C[C@@H]2CC[C@@]1(C)C2(C)C`: the Potency was 6.87 µM (active) and inactive.

`OCC(CO)(CBr)CBr`: the Potency result was “inactive”.

For `CC(=O)Nc1ccccc1`, the Potency result is “inactive”.

On to `CCCCOC(=O)COc1ccc(Cl)cc1Cl`, for which the Potency entry was “inactive”.

In the case of `CCCCC(CC)COC(=O)CCCCC(=O)OCC(CC)CCCC` (centres undefined), the Potency entry is “inactive and 2.45 µM (active)”.

On to `C[C@H]1C[C@H]2[C@@H]3CCC4=CC(=O)C=C[C@]4(C)[C@@]3(F)[C@@H](O)C[C@]2(C)[C@@]1(O)C(=O)CO`, for which the Potency result is “inactive”.

Turning to `O=P(OC(CCl)CCl)(OC(CCl)CCl)OC(CCl)CCl`, the Potency entry was “inactive”.

`Cc1ccc(N(C)C)cc1`: the Potency result was “inactive”.

`COc1ccc(NC(C)=O)cc1N`: the Potency entry was “inactive and 43.6 µM (active)”.

Take `C/C=C1/CC2C=CC1C2` (centres undefined): the Potency entry was “inactive”.

`C#CCN(C)Cc1ccccc1`: the Potency result is “inactive”.

As to `C=C(C)C(=O)OCCOCCOCCOC(=O)C(=C)C`, the Potency entry was “inactive”.

As to `CC(C)CC(=O)CC(C)C`, the Potency result was “inactive”.

With `CCC(O)OCCCOC` (centres undefined), the Potency result was “inactive”.

Regarding `OCc1cccnc1`, the Potency entry is “inactive”.

Take `CC1=CCC2CC1C2(C)C` (centres undefined): the Potency result is “inactive”.

With `O=C(O)c1ccc2c(c1)C(=O)OC2=O`, the Potency entry is “inactive”.

On to `CCCCCOC(C)=O`, for which the Potency entry was “inactive”.

As for `O=C=NCCCCCCN=C=O`, the Potency result is “inactive”.

As to `CCc1ccc(CCOc2ccc(CC3SC(=O)NC3=O)cc2)nc1` (centres undefined), the Potency result is “inactive”.
